In PubChem BioAssay (NCI):
Compounds without any hit were thinned out: in the full panel of roughly 83,000, 20% have a hit.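 Percent growth is the endpoint: 0 to 100 indicates growth inhibition (40 means 60% inhibition), 0 means no net growth, and negative values indicate cell death.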 Unmarked numbers belong to inactive results. Calls of active or inactive are those of the source. How the source made its calls: active means growth percent below 10; inactive means the rest.

Assays:
Experiment in all cases: NCI-60 one-dose screen, 48 h (100 = growth as untreated, 0 = no growth, -100 = all killed)
DU-145 prostate = conditions: 10 µM unless noted
K-562 leukemia = conditions: 10 µM unless noted
MALME-3M melanoma = conditions: 10 µM unless noted
MDA-MB-231 breast = conditions: 10 µM unless noted
RXF 393 renal = conditions: 10 µM unless noted
SF-268 CNS = conditions: 10 µM unless noted
SF-295 CNS = conditions: 10 µM unless noted
SF-539 CNS = conditions: 10 µM unless noted
UACC-257 melanoma = conditions: 10 µM unless noted
M14 melanoma = conditions: 10 µM unless noted
HCT-15 colon = conditions: 10 µM unless noted
HT29 colon = conditions: 10 µM unless noted
SNB-19 CNS = conditions: 10 µM unless noted
U251 CNS = conditions: 10 µM unless noted
PC-3 prostate = conditions: 10 µM unless noted
SK-MEL-5 melanoma = conditions: 10 µM unless noted
UACC-62 melanoma = conditions: 10 µM unless noted
LOX IMVI melanoma = conditions: 10 µM
SK-MEL-28 melanoma = conditions: 10 µM unless noted

Structure (SMILES) | growth (DU-145 prostate) | growth (K-562 leukemia) | growth (MALME-3M melanoma) | growth (MDA-MB-231 breast) | growth (RXF 393 renal) | growth (SF-268 CNS) [%] | growth (SF-295 CNS) | growth (SF-539 CNS) | growth (UACC-257 melanoma) | growth (M14 melanoma) | growth (HCT-15 colon) | growth (HT29 colon) | growth (SNB-19 CNS) | growth (U251 CNS) | growth (PC-3 prostate) | growth (SK-MEL-5 melanoma) | growth (UACC-62 melanoma) | growth (LOX IMVI melanoma) | growth (SK-MEL-28 melanoma)
COc1c(F)ccc(C(=O)Nc2ccc3nc(NC(=O)C4CCCN(S(=O)(=O)c5ccc(C(F)(F)F)cc5)C4)sc3c2)c1F (configuration not stated) | 88% | 64.6% | 89% | 81.3% | 9.04% (active) | 68 | 74.7% | 68.4% | 86.3% | 79.3% | 85.7% | 79.1% | 83.8% | 76% | 57.7% | 84.9% | 65.8% | 83.3% | 92.3%
COc1c(F)ccc(C(=O)Nc2ccc3nc(NC(=O)C4CCCN(S(=O)(=O)c5cccc(Cl)c5)C4)sc3c2)c1F (configuration not stated) | 90.5% | 53.8% | 97.6% | 87.9% | -6.85% (active) | 86.9 | 78.7% | 70.7% | 84.7% | 84.7% | 68.9% | 82.2% | 80.4% | 71.5% | 57.7% | 79.6% | 78.6% | 79.6% | 92.1%
C=C1CC[C@@H]2[C@]3(C)COC(c4ccco4)O[C@@H]3CC[C@@]2(C)[C@@H]1C/C=C1/C(=O)OCC1OC(C)=O (some centres not stated) | 48.8% | 3.97% (active) | -60.3% (active) | 48.8% | 27.5% | 67.8 | 59.5% | -47.3% (active) | 58.7% | 19% | -59% (active) | -46% (active) | 75.9% | 8.15% (active) | 18.8% | 43.9% | 34.5% | -100% (active) | 59.6%
COc1ccc2c(c1)c(-c1cc3nc(-c4cn(C)c5ncccc45)cc(N)n3n1)cn2C | -27.2% (active) | -31.2% (active) | -95.3% (active) | -82.8% (active) | -77.3% (active) | 11.9 | -79.4% (active) | -95.8% (active) | -78.7% (active) | -84.3% (active) | -57.7% (active) | -95.5% (active) | 22.3% | -67% (active) | -1.31% (active) | -100% (active) | -89.8% (active) | -100% (active) | -97.2% (active)
O=C(c1ccc(OCCN2CCOCC2)cc1)C1[C@H](c2ccc(Cl)cc2)[C@@H](c2ccccc2)NC12C(=O)Nc1ccc(Cl)cc12 (some centres not stated) | 45.8% | 4.95% (active) | 69.3% | 28.7% | 2.65% (active) | 43.8 | 27.4% | 41.5% | 45.4% | 23.2% | 16.2% | -75.4% (active) | 41% | 25.3% | 6.16% (active) | 51.6% | 40.1% | -45.5% (active) | 51.7%
COc1ccc(-c2ccnc(SCc3cc4ccccc4[nH]c3=O)n2)cc1OC | 36.4% | 62.9% | 8.86% (active) | -51.8% (active) | -30.4% (active) | 23 | -78.3% (active) | -84.7% (active) | 29.5% | 45.4% | 39.5% | -80.8% (active) | -7.41% (active) | -13.5% (active) | -21.9% (active) | 1.35% (active) | 1.83% (active) | 18.8% | 9.54% (active)
O=C1/C(=C/C2=Cc3ccccc3OC2)SC(=S)N1c1ccccc1F | 108% | 92.4% | 96.2% | 97.2% | 109% | 122 | 96.9% | 97.6% | 107% | 93.3% | 107% | 110% | 98.2% | 102% | 95.7% | 105% | 88.4% | 101% | 105%
O=C(c1ccccc1)c1ccc2nc(-c3ccc(F)cc3)[nH]c2c1 | 74.9% | 20.9% | 73% | 42.2% | 49.2% | 47.7 | 97.1% | 50.6% | 68.5% | 54.4% | 23.4% | 63.6% | 75.2% | -26.5% (active) | 56.4% | 60.2% | 43.2% | 14.3% | 63.3%
